Rows were chosen to be rich in hits. Some 3.8% of all compounds tested hit in one or more screens of this group.
FAS TE block: FAS thioesterase domain inhibitors, primary screen, biochemical, fluorescence intensity, uHTS. 360,000 compounds, 0.67% hits. AID 602261, 2012. inhibition, % at 15 µM. Fatty acid synthase (Homo sapiens), P49327. recombinant FAS-TE, OMFH fluorogenic substrate, fluorescence endpoint;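 active = compounds whose normalised, plate-corrected inhibition of enzyme fluorescence in the single-dose primary screen is 50% or more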
H9c2 protect: cardioprotection against H2O2-induced cell death, primary screen, uHTS, H9c2 cells, ATPLite luminescence; H9c2 cardiomyocytes, H2O2 injury protection, 2 h; 360,000 compounds, 0.63% hits; protection from H2O2 cell death, % at 20 µM;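 active = compounds giving at least 50% protection of heart cells from peroxide-induced death in the single-dose screen, raw or plate-pattern-corrected value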
SUMO Mot1 rescue: yeast Mot1-301 growth rescue at high temperature, primary screen, SUMOylation pathway inhibitor project, S. cerevisiae, ATP luminescence, 38.5C. growth rescue, % at 18.8 µM. 320,000 compounds, 1% hits. S. cerevisiae Mot1-301 growth rescue; percent above DMSO median, 100 means doubled;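 active = every valid replicate shows activation above 250% relative to neutral control wells; inactive = the rest, any valid replicate at or below 250%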
MPTP inh: mitochondrial permeability transition pore inhibitors, primary screen, biochemical, isolated mouse mitochondria, absorbance; Ca2+ swelling absorbance, 30 min; 360,000 compounds, 1.4% hits; inhibition, % at 10 µM;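 active = inhibition of 50% or more, scaled per plate between neutral and stimulator controls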
CR mimetic SO: reduction of superoxide in aged yeast, primary screen, HTS | S. cerevisiae aged cells, superoxide DHE fluorescence; active compounds read low | superoxide response (% of plate mean), % at 10 µM | 330,000 compounds, 0.18% hits | AID 2690, 2010;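 active = superoxide response under a set limit, about three screen SD below normal, cut at about 65% in these data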;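 also: yeast aged for seven days with compound at 30 °C before DHE staining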
aDG glyco act: activators of alpha-DG glycosylation, primary screen, uHTS, Pro5-aDG cells, AlphaScreen. alpha-DG glycosylation AlphaScreen (IIH6); 0% Pro5, 100% B10-LARGE cell signal. activation, % at 10 µM. 360,000 compounds, 0.22% hits;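 active = activation of at least 8% versus controls, or a plate z-score of at least 8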;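 also: Pro5 are CHO cells carrying HIG-tagged alpha-DG that lacks glycosylation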
Each line names hits and unclear results; the compound was inactive in the other large screens.

CCN(CC)CCCCNc1ncc2cc(-c3cc(OC)cc(OC)c3)c(NC(=O)NC(C)(C)C)nc2n1	SUMO Mot1 rescue 277
Cc1ccc(OCc2nnn(CC(=O)NS(=O)(=O)c3c(C)noc3C)c2-c2ccccc2)cc1	none (no result: SUMO Mot1 rescue, CR mimetic SO)
CN[C@H]1C[C@H]2c3[nH]c4ccc(-c5ccc(OC)cc5)cc4c3CCN2C(=O)[C@H]1[C@H](C)O	none (no result: SUMO Mot1 rescue, CR mimetic SO)
CC(=O)Nc1ccc(-c2ccnc3c2CC(C(=O)NCCC(F)(F)F)O3)cc1 (configuration not stated)	none (no result: SUMO Mot1 rescue, CR mimetic SO)
Cc1ccc([C@@H]2CC=C(C(=O)O)[C@H](c3ccccc3)N2S(=O)(=O)c2ccccc2C)cc1	none (no result: SUMO Mot1 rescue)
CC(C)NC(=O)COC(=O)Cn1[nH]c(=O)c2ccccc2c1=O	H9c2 protect 80
CCCCCCSc1ccc([C@H]2N[C@@](Cc3ccccc3)(C(=O)OC)[C@H]3C(=O)N(C)C(=O)[C@@H]23)cc1	H9c2 protect 77
Cc1ccc(S(=O)(=O)N2C[C@H]3C(=O)C[C@@H](c4cccc(Cl)c4)N(S(=O)(=O)c4ccc(C)cc4)[C@H]3C[C@H]2c2ccc(Cl)cc2)cc1	none (no result: SUMO Mot1 rescue, CR mimetic SO)
Cc1ccc(-n2nnc3c(=O)n(Cc4cccc(C)c4)cnc32)cc1	SUMO Mot1 rescue 405
CC(C)(C)n1nnnc1C(c1ccccc1)N1CCCN(Cc2ccc(F)cc2)CC1 (configuration not stated)	none (no result: H9c2 protect, SUMO Mot1 rescue, CR mimetic SO)
Cc1ccc([N+](=O)[O-])cc1N=Nc1c(C)[nH]n(C(N)=S)c1=O	none
CCOc1ccc(NC(=O)CN(C)C(=O)c2cc(C3CC3)nn2-c2ccccc2)cc1OCC	none (no result: SUMO Mot1 rescue, CR mimetic SO)
CC(C)CN=Cc1c(O)c([N+](=O)[O-])cc2oc3c(c12)CCCC3	H9c2 protect 95
NC(=O)COC(=O)c1sc2ccccc2c1Cl	SUMO Mot1 rescue 545
Cc1cc(C)c(C)c(S(=O)(=O)N2CCC(C(=O)NNC(=O)c3ccccc3O)CC2)c1C	H9c2 protect 66
C1=C(c2ccccc2)CCN(c2nc3ccccc3n3cnnc23)C1	H9c2 protect 67
CCOC(=O)c1c(-c2ccc(C)o2)csc1NC(=O)COC(=O)c1ccc(NC(N)=O)cc1	H9c2 protect 61
Cc1onc(-c2ccccc2Cl)c1C(=O)N/N=C(\N)COc1ccc(Cl)cc1	H9c2 protect 60
COc1ccc(-c2cc3nc(-c4ccccc4)cc(N4CCN(C(=O)c5ccoc5)CC4)n3n2)cc1	H9c2 protect 54 (no result: SUMO Mot1 rescue, CR mimetic SO)
COC(=O)C1=C(C)N(CCc2ccc(OC)cc2)C(=O)C1	H9c2 protect 100
COc1ccc(NC(=O)c2cc(-c3cc(OC)c(OC)c(OC)c3)nc3ccccc23)cc1OC	H9c2 protect 63
CCCCCCC[C@@H](C/C=C/CCC(=O)O)OC	none (no result: SUMO Mot1 rescue)
CCOc1cccc2sc(N(CCN(CC)CC)C(=O)c3cccc(N4C(=O)CCC4=O)c3)nc12	SUMO Mot1 rescue 290
O=C(CCc1nc2sc3c(c2c(=O)[nH]1)CCCC3)Nc1cccc(Cl)c1	none
COC(=O)c1ccc2nc(-c3ccc(C)cc3)c(Cc3cccc(Cl)c3)n2c1	none (no result: H9c2 protect, SUMO Mot1 rescue, CR mimetic SO)
O=C(O)CN1C(=O)/C(=C\c2cc([N+](=O)[O-])ccc2OCc2ccccc2Cl)SC1=S	none
O=C(Nc1cccc(-c2nc3ccccc3s2)c1)c1cc(-n2cnnc2)ccc1Cl	H9c2 protect 76
Cc1ccc(C(C)C)c(OCC(=O)NNC(=O)Cn2[nH]c(=O)c3ccccc3c2=O)c1	H9c2 protect 70
Oc1ccc(/C=N/Nc2nccnc2Cl)c(O)c1	H9c2 protect 52
C[C@]12CC[C@@H]3c4cc(O)c(O)cc4CC[C@H]3[C@@H]1CC[C@@H]2O	H9c2 protect 108
CCOC(=O)C1CCN(C(=O)COC(=O)CNC(=O)c2sc3ccccc3c2Cl)CC1	none
COc1ccccc1N1CCN(c2ncc(C(=O)N3CCN(c4cccc(Cl)c4)CC3)c3ccccc23)CC1	none
COc1ccc(-c2cc(C(=O)N3CCN(c4ccccc4)CC3)c3ccccc3n2)cc1OC	H9c2 protect 54
CCCN(CCC)C(=O)C(c1ccccc1)C1(O)CCCCC1 (configuration not stated)	none (no result: SUMO Mot1 rescue, CR mimetic SO)
Cn1c(=O)[nH]c(=O)c2c1nc(NCCc1ccccc1)n2CC(O)COc1ccccc1 (configuration not stated)	H9c2 protect 60
CS(=O)(=O)c1ccc(Sc2nc3ccccc3[nH]2)c([N+](=O)[O-])c1	none
Cc1ccc(NC(=O)C[n+]2ccccc2)cc1[N+](=O)[O-]	none
COc1cc(/C=N/NC(=O)C2=NNC(=O)C2C)ccc1O (configuration not stated)	none
COc1ccc(OC)c(N)c1	none
O=C(Nc1ccc2nc(-c3ccco3)c(-c3ccco3)nc2c1)N1CCN(c2ccccn2)CC1	H9c2 protect 117
COc1ccc(-c2cc(C(=O)NCc3cccc(C(F)(F)F)c3)[nH]n2)c(C)c1	none (no result: SUMO Mot1 rescue, CR mimetic SO)
O=C(NCc1ccccc1)C1CC(=O)N(C2CCCCC2)C1 (configuration not stated)	SUMO Mot1 rescue 318
COC(=O)c1[nH]c2ccccc2c1NC(=O)CNC1CCCCC1	H9c2 protect 86
O=C(c1ccoc1)N1CCN(c2cc(-c3ccncc3)nc3cc(-c4cccc(Cl)c4)nn23)CC1	H9c2 protect 71 (no result: SUMO Mot1 rescue, CR mimetic SO)
CCc1ccc(/C=C/C(=O)c2cc(Br)ccc(=O)c2O)cc1	none
Cc1ccc(C2=NS(=O)(=O)N(C)C(C(=O)Nc3cc(C)n(CC(=O)N4CCC(C)CC4)n3)=C2)cc1	none
COc1cc2cccc(OC)c(=O)c2c(OC)c1OC	SUMO Mot1 rescue 757
C#CCOCCOCCOCCNc1nc(N2CCN(C(=O)CCCCCCCCCCNC(=O)Cn3cc(C[C@@H](C)O)nn3)CC2)nc(N2CCN(C(=O)CCCCCCCCCCNC(=O)[C@H](CCCCN)n3cc(C[C@@H](C)CC)nn3)CC2)n1	none
COc1ccc(S(=O)(=O)N(C)c2ccc(C(=O)N3CCC(C(N)=O)CC3)cc2)cc1	none
OCC[C@H]1C[C@H](O)[C@@H](O)[C@@]2(CCc3ccccc3O2)O1	none
Cc1ccsc1C(=O)N1CCN(c2ncccn2)CC1	none
Cc1ccc(C(=O)C(c2ccccc2)N2Cc3ccccc3C2=N)cc1 (configuration not stated)	none
CCOC(=O)[C@]12CCCC=C1N(Cc1cccc3ccccc13)C(=O)[C@H](CC(=O)N1CCOCC1)C2	none (no result: H9c2 protect, SUMO Mot1 rescue, CR mimetic SO)
COc1ccc(NS(=O)(=O)c2ccc(-n3nnc4ccccc43)c([N+](=O)[O-])c2)cc1	none
